# Measurements: the supplement of paper PMC8728848
# The sample as a whole holds a higher share of the strongest signals than the screen did.
# Experiments:
# Assay in all cases: glycan array binding signal (z-score within array); higher = stronger binding
# Settings in all cases: glycan notation: IUPAC condensed, linker removed
# [1] = biological target: Fuc(a1-2)Gal(b1-4)GlcNAc(b1-2)Man
# Summary of the method: (§1)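 The Consortium for Functional Glycomics database supplied 3228 glycan arrays, of which those lacking an available protein sequence were dropped. The binding signal, a within-array Z-score, was averaged across arrays of the same protein sequence and across linkers. Negative scores can be read as non-binding.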
# [2] = biological target: Fuc(a1-2)Gal(b1-4)[Fuc(a1-3)]GlcNAc(b1-2)[Fuc(a1-2)Gal(b1-4)[Fuc(a1-3)]GlcNAc(b1-4)]Man(a1-3)[Fuc(a1-2)Gal(b1-4)[Fuc(a1-3)]GlcNAc(b1-2)Man(a1-6)]Man(b1-4)GlcNAc(b1-4)GlcNAc
# Summary of the method: as §1
# [3] = biological target: Fuc(a1-2)Gal6S(b1-4)Glc6S
# Summary of the method: as §1
# [4] = biological target: Fuc(a1-2)[Gal(a1-3)]Gal(b1-3)GalNAc
# Summary of the method: as §1
# [5] = biological target: Fuc(a1-2)[Gal(a1-3)]Gal(b1-4)GlcNAc(b1-2)Man(a1-3)[Fuc(a1-2)[Gal(a1-3)]Gal(b1-4)GlcNAc(b1-2)Man(a1-6)]Man(b1-4)GlcNAc(b1-4)[Fuc(a1-6)]GlcNAc
# Summary of the method: as §1
# [6] = biological target: Fuc(a1-2)[Gal(a1-4)]Gal(b1-4)GlcNAc
# Summary of the method: as §1
# [7] = biological target: Fuc(a1-2)[GalNAc(a1-3)]Gal(b1-4)GlcNAc(b1-6)GalNAc
# Summary of the method: as §1
# [8] = biological target: Fuc(a1-3)[Gal(b1-4)]GlcNAc
# Summary of the method: as §1
# [9] = biological target: Fuc(a1-3)[Gal(b1-4)]GlcNAc(b1-3)Gal(b1-4)[Fuc(a1-3)]GlcNAc
# Summary of the method: as §1
# [10] = biological target: Fuc(a1-3)[Gal(b1-4)]GlcNAc(b1-3)Gal(b1-4)[Fuc(a1-3)]GlcNAc(b1-3)Gal(b1-4)[Fuc(a1-3)]GlcNAc
# Summary of the method: as §1
# [11] = biological target: Fuc(a1-3)[Gal(b1-4)]GlcNAc(b1-4)Gal(b1-4)[Fuc(a1-3)]GlcNAc(b1-4)Gal(b1-4)[Fuc(a1-3)]GlcNAc
# Summary of the method: as §1
# [12] = biological target: Fuc(a1-4)GlcNAc
# Summary of the method: as §1
# [13] = biological target: Gal(a1-3)Gal(b1-3)[Fuc(a1-4)]GlcNAc(b1-2)Man(a1-3)[Gal(a1-3)Gal(b1-3)[Fuc(a1-4)]GlcNAc(b1-2)Man(a1-6)]Man(b1-4)GlcNAc(b1-4)GlcNAc
# Summary of the method: as §1
# [14] = biological target: Gal(a1-3)[Gal(a1-4)]Gal(b1-4)GlcNAc
# Summary of the method: as §1
# [15] = biological target: Gal(a1-4)Gal(b1-3)GlcNAc(b1-2)Man(a1-3)[Gal(a1-4)Gal(b1-3)GlcNAc(b1-2)Man(a1-6)]Man(b1-4)GlcNAc(b1-4)GlcNAc
# Summary of the method: as §1
# [16] = biological target: Gal(b1-3)Gal
# Summary of the method: as §1
# [17] = biological target: Gal(b1-3)GalNAc
# Summary of the method: as §1
# [18] = biological target: Gal(b1-3)[Neu5Ac(a2-6)]GalNAc
# Summary of the method: as §1
# [19] = biological target: Gal(b1-3)[Neu5Ac(a2-6)]GlcNAc(b1-4)Gal(b1-4)Glc
# Summary of the method: as §1
# [20] = biological target: Gal(b1-4)GlcNAc(b1-2)Man(a1-3)[Gal(b1-4)GlcNAc(b1-2)Man(a1-6)][Gal(b1-4)GlcNAc(b1-4)]Man(b1-4)GlcNAc(b1-4)[Fuc(a1-6)]GlcNAc
# Summary of the method: as §1
# [21] = biological target: Gal(b1-4)GlcNAc(b1-2)Man(a1-3)[Man(a1-6)]Man(b1-4)GlcNAc(b1-4)GlcNAc
# Summary of the method: as §1
# [22] = biological target: Gal(b1-4)GlcNAc(b1-3)Gal(b1-4)GlcNAc(b1-2)Man(a1-3)[Gal(b1-4)GlcNAc(b1-3)Gal(b1-4)GlcNAc(b1-2)Man(a1-6)]Man(b1-4)GlcNAc(b1-4)GlcNAc
# Summary of the method: as §1
# [23] = biological target: Gal(b1-4)GlcNAc(b1-3)Gal(b1-4)GlcNAc(b1-3)Gal(b1-4)GlcNAc(b1-2)Man(a1-3)[Gal(b1-4)GlcNAc(b1-3)Gal(b1-4)GlcNAc(b1-3)Gal(b1-4)GlcNAc(b1-2)Man(a1-6)]Man(b1-4)GlcNAc(b1-4)GlcNAc
# Summary of the method: as §1
# [24] = biological target: Gal(b1-4)GlcNAc(b1-3)Gal(b1-4)GlcNAc(b1-3)Gal(b1-4)GlcNAc(b1-3)Gal(b1-4)GlcNAc(b1-3)Gal(b1-4)GlcNAc(b1-2)Man(a1-3)[Gal(b1-4)GlcNAc(b1-3)Gal(b1-4)GlcNAc(b1-3)Gal(b1-4)GlcNAc(b1-3)Gal(b1-4)GlcNAc(b1-3)Gal(b1-4)GlcNAc(b1-2)Man(a1-6)]Man(b1-4)GlcNAc(b1-4)GlcNAc
# Summary of the method: as §1
# [25] = biological target: Gal(b1-4)GlcNAc(b1-3)[Fuc(a1-3)GlcNAc(b1-6)]Gal(b1-4)Glc
# Summary of the method: as §1
# [26] = biological target: Gal6S(b1-4)Glc
# Summary of the method: as §1
# [27] = biological target: GalNAc(b1-4)GlcNAc(b1-2)Man(a1-3)[GalNAc(b1-4)GlcNAc(b1-2)Man(a1-6)]Man(b1-4)GlcNAc(b1-4)GlcNAc
# Summary of the method: as §1
# [28] = biological target: GalNAc(b1-6)GalNAc
# Summary of the method: as §1
# [29] = biological target: GalNAc6S(b1-4)GlcNAc
# Summary of the method: as §1
# [30] = biological target: Glc(a1-6)Glc(a1-6)Glc(a1-6)Glc
# Summary of the method: as §1
# [31] = biological target: GlcNAc(a1-4)Gal(b1-3)GlcNAc
# Summary of the method: as §1
# [32] = biological target: GlcNAc(b1-2)Man(a1-3)[GlcNAc(b1-4)][GlcNAc(b1-2)Man(a1-6)]Man(b1-4)GlcNAc(b1-4)[Fuc(a1-6)]GlcNAc
# Summary of the method: as §1
# [33] = biological target: GlcNAc(b1-3)Gal(b1-4)GlcNAc
# Summary of the method: as §1
# [34] = biological target: GlcNAc(b1-3)Gal(b1-4)GlcNAc(b1-6)[GlcNAc(b1-3)Gal(b1-3)]GalNAc
# Summary of the method: as §1
# [35] = biological target: GlcNAc(b1-3)[GlcNAc(b1-6)]GalNAc
# Summary of the method: as §1
# [36] = biological target: GlcNAc(b1-6)GalNAc
# Summary of the method: as §1
# [37] = biological target: Kdn(a2-3)Gal(b1-4)[Fuc(a1-3)]GlcNAc
# Summary of the method: as §1
# [38] = biological target: Neu5Ac(a2-3)Gal(b1-4)GlcNAc(b1-3)Gal(b1-4)GlcNAc(b1-3)Gal(b1-4)GlcNAc(b1-2)Man(a1-3)[Neu5Ac(a2-3)Gal(b1-4)GlcNAc(b1-3)Gal(b1-4)GlcNAc(b1-3)Gal(b1-4)GlcNAc(b1-2)Man(a1-6)]GalNAc
# Summary of the method: as §1
# [39] = biological target: Neu5Ac(a2-3)Gal(b1-4)GlcNAc(b1-3)Gal(b1-4)GlcNAc(b1-3)GalNAc
# Summary of the method: as §1
# [40] = biological target: Neu5Ac(a2-3)Gal(b1-4)[Fuc(a1-3)]GlcNAc(b1-2)Man
# Summary of the method: as §1
# [41] = biological target: Neu5Ac(a2-6)Gal(b1-4)GlcNAc(b1-2)Man(a1-3)[GlcNAc(b1-2)Man(a1-6)]Man(b1-4)GlcNAc(b1-4)GlcNAc
# Summary of the method: as §1
# [42] = biological target: Neu5Ac(a2-6)Gal(b1-4)GlcNAc(b1-2)Man(a1-3)[GlcNAc(b1-4)][Neu5Ac(a2-6)Gal(b1-4)GlcNAc(b1-2)Man(a1-6)]Man(b1-4)GlcNAc(b1-4)GlcNAc
# Summary of the method: as §1
# [43] = biological target: Neu5Ac(a2-6)Gal(b1-4)GlcNAc(b1-2)Man(a1-3)[Neu5Ac(a2-3)Gal(b1-4)GlcNAc(b1-2)Man(a1-6)]Man(b1-4)GlcNAc(b1-4)GlcNAc
# Summary of the method: as §1
# [44] = biological target: Neu5Ac9Ac(a2-3)Gal(b1-4)GlcNAc
# Summary of the method: as §1
# [45] = biological target: Neu5Gc(a2-3)Gal(b1-4)[Fuc(a1-4)]GlcNAc
# Summary of the method: as §1
binder,measurement,setting,value
"MGL1 (Mus musculus), P49300 (protein) MIYENLQNSRIEEKTQEPGKAPSQSFLWRILSWTHLLLFSLGLSLLLLVVVSVIGSQNSQLRRDLGTLRATLDNTTSKIKAEFQSLDSRADSFEKGISSLKVDVEDHRQELQAGRDLSQKVTSLESTVEKREQALKTDLSDLTDHVQQLRKDLKALTCQLANLKNNGSEVACCPLHWTEHEGSCYWFSESEKSWPEADKYCRLENSHLVVVNSLEEQNFLQNRLANVVSWIGLTDQNGPWRWVDGTDFEKGFKNWAPLQPDNWFGHGLGGGEDCAHITTGGPWNDDVCQRTFRWICEMKLAKES",glycan array binding signal (z-score),[1],0.007
same,glycan array binding signal (z-score),[2],0.824
same,glycan array binding signal (z-score),[3],0.081
same,glycan array binding signal (z-score),[4],-0.265
same,glycan array binding signal (z-score),[5],-1.16
same,glycan array binding signal (z-score),[6],1.45
same,glycan array binding signal (z-score),[7],0.044
same,glycan array binding signal (z-score),[8],5.46
same,glycan array binding signal (z-score),[9],3.95
same,glycan array binding signal (z-score),[10],5.1
same,glycan array binding signal (z-score),[11],9.12
same,glycan array binding signal (z-score),[12],0.064
same,glycan array binding signal (z-score),[13],-0.177
same,glycan array binding signal (z-score),[14],1.06
same,glycan array binding signal (z-score),[15],2.41
same,glycan array binding signal (z-score),[16],-0.039
same,glycan array binding signal (z-score),[17],-0.112
same,glycan array binding signal (z-score),[18],-0.361
same,glycan array binding signal (z-score),[19],0.273
same,glycan array binding signal (z-score),[20],3.48
same,glycan array binding signal (z-score),[21],0.201
same,glycan array binding signal (z-score),[22],2.62
same,glycan array binding signal (z-score),[23],3.01
same,glycan array binding signal (z-score),[24],2.31
same,glycan array binding signal (z-score),[25],4.54
same,glycan array binding signal (z-score),[26],0.208
same,glycan array binding signal (z-score),[27],0.218
same,glycan array binding signal (z-score),[28],-0.374
same,glycan array binding signal (z-score),[29],0.509
same,glycan array binding signal (z-score),[30],-0.085
same,glycan array binding signal (z-score),[31],0.26
same,glycan array binding signal (z-score),[32],0.417
same,glycan array binding signal (z-score),[33],0.138
same,glycan array binding signal (z-score),[34],-0.907
same,glycan array binding signal (z-score),[35],-0.368
same,glycan array binding signal (z-score),[36],0.042
same,glycan array binding signal (z-score),[37],0.025
same,glycan array binding signal (z-score),[38],3.39
same,glycan array binding signal (z-score),[39],-0.308
same,glycan array binding signal (z-score),[40],-0.66
same,glycan array binding signal (z-score),[41],-0.089
same,glycan array binding signal (z-score),[42],-0.48
same,glycan array binding signal (z-score),[43],-0.988
same,glycan array binding signal (z-score),[44],-0.495
same,glycan array binding signal (z-score),[45],-0.153
